For part of these data: Results with a measured potency or affinity are listed apart.

The source of these data is ChEMBL document CHEMBL3988442, “University of Dundee, Small-Polar-MMV Screening Library” (2021).

Holding throughout (set-up): scale not given: direction of the effect not stated beside the values
In assay [1] the target is Protein translocase subunit SecA (Escherichia coli (strain K12)) (UniProt P10408). Kind of assay: Assay to Identify E. coli SecA ATPase Inhibitors. Type of assay: functional. Conditions: 30 µM.
Sequence of Protein translocase subunit SecA (Escherichia coli (strain K12)) (P10408 whole entry): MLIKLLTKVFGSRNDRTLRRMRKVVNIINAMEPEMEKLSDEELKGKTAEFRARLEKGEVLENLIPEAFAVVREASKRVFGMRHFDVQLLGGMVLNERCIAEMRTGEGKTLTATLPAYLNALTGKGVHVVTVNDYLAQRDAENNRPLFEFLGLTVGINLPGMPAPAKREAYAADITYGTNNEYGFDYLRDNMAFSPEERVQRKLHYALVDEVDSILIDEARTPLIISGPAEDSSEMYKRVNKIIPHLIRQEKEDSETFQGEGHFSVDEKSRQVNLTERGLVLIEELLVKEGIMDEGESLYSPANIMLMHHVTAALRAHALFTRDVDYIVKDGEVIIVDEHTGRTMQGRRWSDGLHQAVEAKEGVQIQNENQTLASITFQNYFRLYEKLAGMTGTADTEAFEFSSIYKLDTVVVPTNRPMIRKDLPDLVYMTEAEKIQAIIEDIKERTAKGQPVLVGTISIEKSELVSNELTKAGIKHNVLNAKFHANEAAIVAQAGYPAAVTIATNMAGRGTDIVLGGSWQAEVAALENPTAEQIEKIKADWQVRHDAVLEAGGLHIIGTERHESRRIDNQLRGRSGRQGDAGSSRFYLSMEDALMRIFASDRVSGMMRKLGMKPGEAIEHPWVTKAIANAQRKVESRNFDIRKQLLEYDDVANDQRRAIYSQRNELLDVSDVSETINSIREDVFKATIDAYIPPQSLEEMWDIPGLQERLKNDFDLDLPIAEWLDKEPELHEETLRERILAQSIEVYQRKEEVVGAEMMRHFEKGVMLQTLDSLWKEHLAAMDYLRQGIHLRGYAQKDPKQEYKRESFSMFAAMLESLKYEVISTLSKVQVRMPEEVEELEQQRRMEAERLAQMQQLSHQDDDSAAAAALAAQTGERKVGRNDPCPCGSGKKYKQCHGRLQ
For assay [2], the target named is T1, Ubiquitin-activating enzyme e1, putative (Leishmania donovani (strain BPK282A1)) (UniProt E9BSI1).
T1 sequence (whole entry): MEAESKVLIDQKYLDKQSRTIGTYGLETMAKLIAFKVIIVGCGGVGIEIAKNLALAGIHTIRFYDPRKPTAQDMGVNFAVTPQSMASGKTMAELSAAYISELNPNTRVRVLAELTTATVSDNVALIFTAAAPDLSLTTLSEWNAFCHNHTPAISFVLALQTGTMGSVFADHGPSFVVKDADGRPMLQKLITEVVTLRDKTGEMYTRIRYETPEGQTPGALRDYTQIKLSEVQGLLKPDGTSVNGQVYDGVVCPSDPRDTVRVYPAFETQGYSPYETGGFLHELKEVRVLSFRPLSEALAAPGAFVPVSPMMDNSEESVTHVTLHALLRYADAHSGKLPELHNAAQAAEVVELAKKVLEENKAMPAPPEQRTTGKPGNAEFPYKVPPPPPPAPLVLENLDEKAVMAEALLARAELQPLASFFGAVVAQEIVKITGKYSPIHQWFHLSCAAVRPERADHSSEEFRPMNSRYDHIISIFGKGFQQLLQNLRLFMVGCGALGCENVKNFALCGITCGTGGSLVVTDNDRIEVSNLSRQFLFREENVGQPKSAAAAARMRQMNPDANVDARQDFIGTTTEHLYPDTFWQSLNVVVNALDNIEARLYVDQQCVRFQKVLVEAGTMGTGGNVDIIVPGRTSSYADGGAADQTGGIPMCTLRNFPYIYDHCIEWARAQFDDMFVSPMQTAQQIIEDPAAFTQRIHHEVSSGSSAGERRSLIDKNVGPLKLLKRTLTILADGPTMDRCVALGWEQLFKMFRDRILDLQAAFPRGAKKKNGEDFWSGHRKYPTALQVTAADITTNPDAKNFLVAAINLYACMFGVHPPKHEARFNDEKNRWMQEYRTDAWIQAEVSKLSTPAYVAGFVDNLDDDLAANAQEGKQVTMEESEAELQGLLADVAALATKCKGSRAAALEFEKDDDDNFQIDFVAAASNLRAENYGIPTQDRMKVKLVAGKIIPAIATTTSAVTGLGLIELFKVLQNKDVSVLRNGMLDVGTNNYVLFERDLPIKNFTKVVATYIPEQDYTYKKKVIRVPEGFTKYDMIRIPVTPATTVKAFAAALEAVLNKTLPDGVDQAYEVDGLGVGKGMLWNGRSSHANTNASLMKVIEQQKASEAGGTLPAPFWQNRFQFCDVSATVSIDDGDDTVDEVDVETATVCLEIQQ
Kind of assay: Leishmania donovani Ubiquitin Activating Enzyme (LdE1). Type of assay: functional. To be noted: 30 µM.

Assay [3] deals with Sialic acid-binding Ig-like lectin 9 (Homo sapiens) (UniProt Q9Y336). The assay is described as follows: Hs-Siglec9 ALPHAscreen SOP 20170721. Conditions: 10 µM.
Sequence of Sialic acid-binding Ig-like lectin 9 (Homo sapiens) (Q9Y336 whole entry): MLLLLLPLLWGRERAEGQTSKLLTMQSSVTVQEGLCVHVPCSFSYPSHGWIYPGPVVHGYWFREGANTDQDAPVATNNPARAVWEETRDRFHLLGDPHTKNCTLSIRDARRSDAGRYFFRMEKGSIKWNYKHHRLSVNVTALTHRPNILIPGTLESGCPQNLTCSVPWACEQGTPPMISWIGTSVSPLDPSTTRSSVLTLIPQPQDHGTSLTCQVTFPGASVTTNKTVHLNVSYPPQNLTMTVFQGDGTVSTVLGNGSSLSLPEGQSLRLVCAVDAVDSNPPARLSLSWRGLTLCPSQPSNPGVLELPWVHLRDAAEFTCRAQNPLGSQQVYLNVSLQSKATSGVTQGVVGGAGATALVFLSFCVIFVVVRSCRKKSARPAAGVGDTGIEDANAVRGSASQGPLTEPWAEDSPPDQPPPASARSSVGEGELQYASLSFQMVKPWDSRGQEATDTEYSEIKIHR
Assay [4] has as its system Trypanosoma cruzi. Kind of assay: Trypanosoma cruzi phosphomannomutase and mannose-1-phosphate guanylyltransferase assay. Type of assay: functional. To be noted: 10 µM.
For assay [5], the target named is T2, Arginase-2, mitochondrial (Homo sapiens) (UniProt P78540).
T2 sequence (whole entry): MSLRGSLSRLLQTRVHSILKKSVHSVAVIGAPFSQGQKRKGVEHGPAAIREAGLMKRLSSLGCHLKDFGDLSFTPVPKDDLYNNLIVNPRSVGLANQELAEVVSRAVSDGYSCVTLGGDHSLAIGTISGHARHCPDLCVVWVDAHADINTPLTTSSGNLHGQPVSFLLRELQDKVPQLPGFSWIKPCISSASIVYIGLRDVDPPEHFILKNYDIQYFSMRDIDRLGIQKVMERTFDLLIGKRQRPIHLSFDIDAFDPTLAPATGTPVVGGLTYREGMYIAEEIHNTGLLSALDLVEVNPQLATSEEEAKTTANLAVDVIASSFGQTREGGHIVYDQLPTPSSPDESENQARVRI
The assay is described as follows: in vitro enzyme assay to detect the production of urea directly proportional to the activity of Arginase II. Note: in the data most compounds retested in dose-response had high values. Type of assay: functional. To be noted: 33.3 µM.

Assay [6] addresses T3, Proteasome subunit beta (Trypanosoma cruzi) (UniProt O96673).
T3 sequence (whole entry): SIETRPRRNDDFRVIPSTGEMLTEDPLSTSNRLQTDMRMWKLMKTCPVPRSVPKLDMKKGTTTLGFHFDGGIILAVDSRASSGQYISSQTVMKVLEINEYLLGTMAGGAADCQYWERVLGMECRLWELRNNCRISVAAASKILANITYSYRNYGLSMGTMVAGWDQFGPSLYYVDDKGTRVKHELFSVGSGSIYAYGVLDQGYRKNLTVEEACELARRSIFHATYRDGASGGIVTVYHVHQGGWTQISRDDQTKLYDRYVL
The assay is described as follows: Trypanosoma cruzi proteasome chymotrypsin-like activity (TcProtChymo) assay. Note: in the data most compounds retested in dose-response had high values. To be noted: 9.37 µM. Type of assay: functional.

For assay [7], the species on record is Homo sapiens. Kind of assay: To identify inhibition of the IFN signalling (Jak-Stat) pathway via expression of an eGFP reporter gene under the control of an IFN-stimulated response element (ISRE) containing MxA promoter. Type of assay: functional. To be noted: 30 µM.
For assay [8], the target named is T4, Tyrosyl-tRNA synthetase, putative (Trypanosoma cruzi (strain CL Brener)) (UniProt Q4DSP6).
T4 sequence (whole entry): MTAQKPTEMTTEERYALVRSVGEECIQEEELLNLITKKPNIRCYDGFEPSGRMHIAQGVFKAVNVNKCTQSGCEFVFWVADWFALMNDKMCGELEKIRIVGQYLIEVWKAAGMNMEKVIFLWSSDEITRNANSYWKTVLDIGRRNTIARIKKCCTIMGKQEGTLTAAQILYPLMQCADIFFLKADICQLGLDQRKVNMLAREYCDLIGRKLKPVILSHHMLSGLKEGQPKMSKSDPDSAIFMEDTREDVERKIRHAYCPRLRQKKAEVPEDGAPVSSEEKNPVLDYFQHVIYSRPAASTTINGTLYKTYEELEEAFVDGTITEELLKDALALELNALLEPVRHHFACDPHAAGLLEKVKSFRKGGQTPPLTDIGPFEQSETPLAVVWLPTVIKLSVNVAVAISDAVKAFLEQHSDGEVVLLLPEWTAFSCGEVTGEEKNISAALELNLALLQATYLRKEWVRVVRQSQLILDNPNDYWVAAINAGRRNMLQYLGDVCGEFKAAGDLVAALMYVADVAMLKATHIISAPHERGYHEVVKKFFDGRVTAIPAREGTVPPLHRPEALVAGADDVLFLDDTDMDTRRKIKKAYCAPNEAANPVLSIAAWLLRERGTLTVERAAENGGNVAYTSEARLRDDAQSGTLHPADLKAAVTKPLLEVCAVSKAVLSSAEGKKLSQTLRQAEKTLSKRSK
Kind of assay: Trypanosoma cruzi tyrosyl tRNA synthetase (TcYRS) _High Tyrosine SOP. Note: in the data most compounds retested in dose-response had high values. Type of assay: functional. To be noted: 30 µM.

The target in assay [9] is T4, Tyrosyl-tRNA synthetase, putative (Trypanosoma cruzi (strain CL Brener)). The assay is described as follows: Trypanosoma cruzi tyrosyl tRNA synthetase (TcYRS) SOP. Type of assay: functional. To be noted: 30 µM.
The target of assay [10] is Chromo domain-containing protein 1 (Saccharomyces cerevisiae (strain ATCC 204508 / S288c) (Baker's yeast)) (UniProt P32657). Kind of assay: ScCHD-1 Enzyme Inhibition Assay. Note: in the data most compounds retested in dose-response had high values. Type of assay: functional. To be noted: 30 µM.
Sequence of Chromo domain-containing protein 1 (Saccharomyces cerevisiae (strain ATCC 204508 / S288c) (Baker's yeast)) (P32657 whole entry, the tested form may be a part): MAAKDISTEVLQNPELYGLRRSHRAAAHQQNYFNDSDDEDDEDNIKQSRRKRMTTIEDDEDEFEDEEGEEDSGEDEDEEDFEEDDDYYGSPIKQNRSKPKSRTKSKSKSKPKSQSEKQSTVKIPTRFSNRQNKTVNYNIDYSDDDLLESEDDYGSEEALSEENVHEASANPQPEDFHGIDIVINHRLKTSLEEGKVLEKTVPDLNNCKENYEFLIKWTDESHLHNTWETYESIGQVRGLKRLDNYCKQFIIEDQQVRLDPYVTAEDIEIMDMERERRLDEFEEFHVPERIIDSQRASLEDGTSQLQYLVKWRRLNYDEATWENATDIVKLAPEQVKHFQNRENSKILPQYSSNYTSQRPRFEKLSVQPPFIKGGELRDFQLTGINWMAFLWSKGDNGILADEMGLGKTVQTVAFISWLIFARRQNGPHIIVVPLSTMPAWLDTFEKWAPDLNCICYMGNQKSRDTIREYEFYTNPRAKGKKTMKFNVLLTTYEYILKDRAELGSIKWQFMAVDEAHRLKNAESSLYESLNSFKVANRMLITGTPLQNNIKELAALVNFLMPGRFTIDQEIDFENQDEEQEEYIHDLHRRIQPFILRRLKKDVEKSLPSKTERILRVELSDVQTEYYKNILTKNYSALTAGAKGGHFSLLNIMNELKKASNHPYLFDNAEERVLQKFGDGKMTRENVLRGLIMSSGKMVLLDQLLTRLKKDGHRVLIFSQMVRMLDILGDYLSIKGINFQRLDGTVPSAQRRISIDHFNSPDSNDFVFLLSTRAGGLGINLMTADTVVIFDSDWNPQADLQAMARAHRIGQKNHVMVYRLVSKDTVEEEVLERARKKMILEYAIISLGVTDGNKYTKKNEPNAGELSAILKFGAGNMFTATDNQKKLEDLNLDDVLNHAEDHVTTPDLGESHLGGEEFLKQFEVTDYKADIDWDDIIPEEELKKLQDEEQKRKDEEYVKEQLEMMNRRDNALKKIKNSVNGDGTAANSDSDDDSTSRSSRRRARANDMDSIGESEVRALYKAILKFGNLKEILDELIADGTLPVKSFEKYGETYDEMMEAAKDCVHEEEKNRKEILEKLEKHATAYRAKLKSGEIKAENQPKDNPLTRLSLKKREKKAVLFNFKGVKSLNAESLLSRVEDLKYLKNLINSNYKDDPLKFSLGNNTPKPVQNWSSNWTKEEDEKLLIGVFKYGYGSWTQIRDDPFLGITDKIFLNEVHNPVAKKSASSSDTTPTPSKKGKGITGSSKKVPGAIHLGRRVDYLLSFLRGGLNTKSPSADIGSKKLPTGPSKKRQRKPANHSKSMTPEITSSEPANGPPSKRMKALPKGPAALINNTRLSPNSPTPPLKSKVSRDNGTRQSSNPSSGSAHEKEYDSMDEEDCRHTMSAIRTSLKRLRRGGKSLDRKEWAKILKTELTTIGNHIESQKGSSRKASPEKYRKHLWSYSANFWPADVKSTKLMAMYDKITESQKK

On to `Cc1ccc([C@@H]2CN(C(=O)c3csc(C)n3)C[C@H]2NC(=O)C2CC2)cc1`, for which the Percent Effect was -13.4% in assay [1]; 2.7% in assay [2]; 0.978% in [3]; 0.097% in [4]; -0.35% in assay [5]; 5.99% in [6]. Moreover, the Percent Effect in assay [7] is 23.2%; in assay [8] it was 3.72%; in [9] it was 17.1%; in assay [10], -2.85%.

Turning to `Cc1ccn(-c2cccc(C(=O)N3CCCC(n4ccnc4C)C3)c2)n1` (stereo not given), the Percent Effect in [1] is -0.853%; in [2], 7.79%; in assay [3], 11.9%; in [4], -9.7%; in assay [5], -3.89%; in assay [6] it was 8.42%. The Percent Effect was 26.1% in [7], 5.88% in assay [8], 9.41% in assay [9] and -1.96% in assay [10].

With `CCc1nccn1-c1cncc(C2CCCN2Cc2cccnc2)n1` (stereo not given), the Percent Effect in assay [1] is -0.52%; in assay [2], 9.33%; in assay [3], 4.5%; in assay [4], 1.38%; in assay [5], 0.443%; in assay [6], 13.3%. Further, the Percent Effect is -9.84% in [7], 6.35% in [8], 20% in assay [9] and -22.2% in assay [10].

In the case of `Fc1cccc(-c2nc(CN3CCn4c(nnc4C4CC4)C3)co2)c1`, the Percent Effect is 2.37% in [1]; 0% in assay [2]; -4.75% in assay [3]; -5.42% in [4]; 1.33% in assay [5]; 8.4% in assay [6]. Besides, the Percent Effect was 19% in [7], 0.526% in assay [8], 7.69% in assay [9] and -19% in assay [10].

In the case of `Cc1cn[nH]c1C1CCCCN1C(=O)CCN1CCCCCC1` (stereo not given), the Percent Effect is 0.428% in [1]; 4% in [2]; -1.68% in [3]; -7.89% in [4]; 1.77% in assay [5]; 10% in assay [6]. Besides, the Percent Effect is 10.3% in assay [7], 2.12% in assay [8], 5% in [9] and -25% in [10].

Turning to `CNc1cc(N2CCCC2CNCc2cnc(C)cn2)ncn1` (stereo not given), the Percent Effect in assay [1] was -4.22%; in assay [2], 0%; in assay [3], -3.13%; in assay [4], 1.78%; in assay [5], 6.15%; in [6] it was 2.47%. Further, the Percent Effect in assay [7] was 21.4%; in assay [8], 2.39%; in assay [9] it was 1.21%; in assay [10] it was 2.01%.

On to `COCC1CC2(CCN(Cc3cnn(C)c3)CC2)CN1C(C)C` (stereo not given), for which the Percent Effect in assay [1] is -5.94%; in assay [2], 6.49%; in [3], -6.16%; in assay [4], -2.82%; in assay [5], -4.45%; in assay [6], 11.6%. The Percent Effect in assay [7] was 2.36%; in assay [8], -2.63%; in assay [9], 2.56%; in [10], -4%.

Regarding `CNc1cncc(C2CCCN2Cc2c[nH]cn2)n1` (stereo not given), the Percent Effect in [1] is -0.293%; in assay [2], 9.33%; in assay [3], -0.612%; in [4], -4.14%; in assay [5], 2.21%; in assay [6], 7.88%. Moreover, the Percent Effect in [7] was 5.77%; in [8] it was 5.29%; in assay [9] it was 15%; in assay [10], -25.9%.

Consider `CC(C)NC(=O)CC1COC2(CCN(Cc3cccs3)CC2)C1` (stereo not given), for which the Percent Effect in assay [1] is -3.1%; in assay [2], 16.9%; in assay [3], -2.18%; in assay [4] it was -3.19%; in [5], 1.37%; in assay [6], 4.89%. Besides, the Percent Effect in assay [7] was -2.98%; in [8], 4.83%; in assay [9], 7.5%; in [10] it was -13.3%.

For `CS(=O)(=O)N1CCC(c2nnc3ccc(C(=O)N4CCCC4)cn23)C1` (stereo not given), the Percent Effect in [1] is -4.16%; in [2], -42.9%; in [3], -5.27%; in [4], -3.8%; in [5], -2.02%; in assay [6], 16.9%. The Percent Effect in assay [7] was 6.07%; in assay [8] it was 0.526%; in [9], 5.13%; in assay [10], -3.44%.

On to `Cc1ccccc1-c1cncc(C2CCN(C(C)C)CC2)n1`, for which the Percent Effect was -10.1% in assay [1]; 12% in assay [2]; 6.88% in [3]; 3.55% in assay [4]; -1.77% in assay [5]; 8.37% in assay [6]. Besides, the Percent Effect in assay [7] was -7.37%; in [8], 7.41%; in [9], 17.5%; in assay [10], -27.9%.

For the compound `COCCc1noc(CN2CCOC(Cn3nc(C)cc3C)C2)n1` (stereo not given), the Percent Effect in assay [1] is -2.32%; in assay [2] it was 10.4%; in assay [3], 14.5%; in assay [4] it was 6.72%; in [5], 8.4%; in assay [6], -7.89%. Further, the Percent Effect in assay [7] is 7.1%; in [8] it was 4.9%; in assay [9] it was 18.8%; in assay [10], -6.59%.
